± gives the standard deviation of the averaged measurements.
Each compound was assayed on AEK1 (Tb927.3.2440) (assay: percent reduction in TR-FRET probe signal relative to DMSO control; higher = stronger displacement of ATP-site probe (binding)). Details: 1 µM; incubation time 1 h.

Compound | percent reduction in TR-FRET probe signal
CCn1c(-c2nonc2N)nc2c(C#CC(C)(C)O)ncc(OC[C@H]3CCCNC3)c21 | 8.8 ± 4.9%
CCN(C)S(=O)(=O)Nc1ccc(F)c(C(=O)c2c[nH]c3ncc(-c4cnc(C5CC5)nc4)cc23)c1F | -1.7 ± 4%
FC(F)c1nc2ccccc2n1-c1nc(N2CCOCC2)nc(N2CCOCC2)n1 | -1.21 ± 9.1%
C=CC(=O)Nc1ccc2ncnc(Nc3ccc(OCc4cccc(F)c4)c(Cl)c3)c2c1.Cc1ccc(S(=O)(=O)O)cc1 | 4.49 ± 7.8%

Source: the supplement of paper PMC10720658
